Data on 7 compounds can be found in PubChem BioAssay AID990 (National Center for Advancing Translational Sciences (NCATS), 2007).

Each structure is given as a SMILES string. Active and inactive are the calls of the source.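 How the source made its calls: active means compound that made reporter-free parental cells show up as glowing objects under laser imaging, so likely a fluorescent false positive; inactive means the rest.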

The experiment in a line: Parental Cell Counter Screen Assay for Epigenetic Modulators. The conditions noted are these: parental c127i cells, compound fluorescence imaging, 30 h. The text has this: NIH Molecular Libraries Screening Centers Network [MLSCN] NIH Chemical Genomics Center [NCGC] MLSCN Grant: 1 X01 MH079860-01 Assay Provider: Elisabeth D. Martinez, University of Texas SW Medical Center NCGC Assay Overview: This assay is a counter screen for the Locus Derepression (LDR) assay (PubChem AID 597). The LDR assay detects the derepression of a GFP reporter that is stably integrated in a region of the genome of murine c127i mammary cells that is presumably silenced. Compounds that cause derepression of the locus to express GFP are identified by enumerating GFP positive cells using a laser-scanning microplate cytometer. […] Compounds active in the parental c127i cells are likely fluorescent.
NCGC Assay Protocol Summary: Two hundred and fifty cells in 5 uL per well were dispensed into black, clear-bottom 1536-well plates. Twenty-three nL compound was transferred to the assay plate and cells were incubated 30 hours at 37 C. Medium was removed, cells were washed two times with PBS, and fluorescent cells were enumerated as objects between the sizes of 20 to 120 um width and depth using a laser-scanning microplate imager (Acumen Explorer Ex3, TTP Labtech).
For orientation: Counterscreens check selectivity or assay interference.
As for `Cc1ccc(N=Nc2ccc(O)c3ncccc23)cc1C`, the result was inactive. With `Oc1c(C(Nc2ccccn2)c2ccccn2)ccc2cccnc12` (configuration not stated) the entry was “inactive”. `O=C1OCCC1Sc1cccc2cccnc12` (configuration not stated): the result was inactive.

As to `COc1ccc(NC(c2ccccn2)c2ccc3cccnc3c2O)cc1` (configuration not stated), the outcome was inactive. Take `COc1ccc(C)cc1N=Nc1ccc(O)c2ncccc12`: the outcome was inactive. Consider `O=C(CSc1cccc2cccnc12)Nc1ccccc1`, for which the outcome was inactive.

Regarding `Cc1cc(C)n(-c2nc(NC(C)(C)C)nc(NC(C)(C)C)n2)n1`, the result was inactive.
